Measurements: PubChem BioAssay (NCI)
About 83,000 compounds went through this panel and 20% of them were active in at least one assay; those are over-represented in the sample as a whole.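 Compound tested at a single concentration for 48 hours in 96-well plates; a percent growth value below 10 was scored as active.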 A number with no mark means an inactive call. Active and inactive are the calls of the source.

Experiments:
Test in all cases: NCI-60 one-dose screen, 48 h (100 = growth as untreated, 0 = no growth, -100 = all killed)
Conditions in all cases: 10 µM unless noted
SR leukemia = test system: SR leukemia
RPMI-8226 leukemia = test system: RPMI-8226 leukemia
OVCAR-8 ovarian = test system: OVCAR-8 ovarian
OVCAR-5 ovarian = test system: OVCAR-5 ovarian
OVCAR-4 ovarian = test system: OVCAR-4 ovarian
SK-OV-3 ovarian = test system: SK-OV-3 ovarian
IGROV1 ovarian = test system: IGROV1 ovarian
OVCAR-3 ovarian = test system: OVCAR-3 ovarian
HS 578T breast = test system: HS 578T breast
NCI/ADR-RES ovarian = test system: NCI/ADR-RES ovarian
T-47D breast = test system: T-47D breast
BT-549 breast = test system: BT-549 breast
MDA-MB-435 melanoma = test system: MDA-MB-435 melanoma
SW-620 colon = test system: SW-620 colon
MCF7 breast = test system: MCF7 breast
HCT-116 colon = test system: HCT-116 colon
HCC-2998 colon = test system: HCC-2998 colon
KM12 colon = test system: KM12 colon

Structure (SMILES)	growth (SR leukemia)	growth (RPMI-8226 leukemia)	growth (OVCAR-8 ovarian)	growth (OVCAR-5 ovarian)	growth (OVCAR-4 ovarian)	growth (SK-OV-3 ovarian)	growth (IGROV1 ovarian)	growth (OVCAR-3 ovarian)	growth (HS 578T breast)	growth (NCI/ADR-RES ovarian)	growth (T-47D breast)	growth (BT-549 breast)	growth (MDA-MB-435 melanoma)	growth (SW-620 colon)	growth (MCF7 breast)	growth (HCT-116 colon)	growth (HCC-2998 colon)	growth (KM12 colon) [%]
N/C(=N\OC(=O)c1ccccc1)C(C(=O)NOC(=O)c1ccccc1)C1CCCCC1 (configuration not stated)	4.57% (active)	41.5%	65.8%	92.2%	72.8%	108%	-56.2% (active)	66.9%	26.7%	45.2%	72.1%	74.4%	38.9%	82.1%	65.6%	36.7%	98%	19.9
COc1ccc2[nH]cc(C3(c4c[nH]c5ccc(OC)cc45)C(=O)Nc4ccc(Cl)cc43)c2c1	7.95% (active)	36.4%	90.4%	89.1%	79.6%	93.4%	50%	61.9%	65.4%	90.1%	76.4%	93.7%	23.3%	30%	61.7%	64.3%	58%	14.8
N#CCCn1cnc2c(N)ncnc21	98%	101%	96.5%	98.4%	107%	99.6%	125%	109%	99.5%	109%	95.4%	103%	102%	102%	97.1%	99.1%	113%	106
CCCCOC(=O)c1cc(O)c(O)c(O)c1	44.5%	59.2%	68.6%	92.2%	58.9%	85.1%	55.6%	61.8%	86.4%	74.4%	61%	67.4%	74.8%	80.2%	84.9%	64.9%	92.5%	69
CC(=O)Nc1c(Br)cc2c(c1Br)Cc1cc(Br)ccc1-2	54.4%	83%	68.7%	108%	9.85% (active)	85.7%	45%	87%	-7.93% (active)	76.1%	38.9%	77.3%	69.3%	41.7%	59.9%	46.6%	102%	59.6
Cc1ccccc1NC(=O)c1sc2nc3c(cc2c1N)C(=O)CCC3	34.4%	67.2%	78.6%	80.8%	67.6%	22.1%	77%	4.33% (active)	25.8%	22.6%	43.9%	55.6%	-12.9% (active)	25.4%	21.7%	34.5%	67%	19.2
O=C(Nc1ccc(Br)cc1)Nc1cccc(Br)c1	38%	8.97% (active)	48.8%	76.8%	28.8%	75.2%	25.5%	16.2%	76%	46.4%	-10.5% (active)	58.2%	47.4%	29%	13.3%	27.5%	27.6%	13.2
CCNCCCn1c2c(c3ccc(Cl)cc3c1=O)C(=O)c1cc(OC)cnc1-2	-63.6% (active)	-48.8% (active)	-30.7% (active)	-11.9% (active)	52.2%	-11% (active)	44.7%	39.1%	58.8%	35.5%	16.6%	39.8%	68.1%	-64.5% (active)	-64.9% (active)	-95.8% (active)	68%	32.8
Oc1c(C(Nc2cccc3ccccc23)c2ccccc2)ccc2cccnc12 (configuration not stated)	3.7% (active)	37.6%	25%	49.8%	11.4%	49.6%	21.5%	22.4%	63.5%	4.58% (active)	49.1%	-16.1% (active)	42.3%	37.6%	25.8%	15.6%	27.5%	36
O=C1Nc2ccc(Br)cc2/C1=N/c1nc(-c2ccccc2)cs1	85.2%	75.6%	89.1%	108%	80.5%	60.7%	84%	75%	90.3%	103%	58.9%	73.2%	97.8%	88.6%	67.4%	75.6%	109%	88.3
Cn1c(-c2ccccc2)cc(=O)n1-c1ccccc1	101%	96.5%	107%	104%	103%	110%	114%	124%	115%	112%	102%	110%	98.4%	117%	93.6%	100%	100%	103
CCN(CC)c1cc(C)c(Cc2c(OC)ccc3ccccc23)cc1C	85.5%	102%	96.8%	102%	96.9%	83.4%	88.6%	106%	81%	103%	82.3%	105%	104%	86.1%	90.9%	86.2%	100%	98.1
O=C(C(=O)N1CCCC1)c1cn(CCCn2cc(C(=O)C(=O)N3CCCC3)c3cc(Br)ccc32)c2ccc(Br)cc12	65.9%	76.8%	59.6%	94.7%	5.38% (active)	90.4%	67.9%	60%	-9.76% (active)	51%	70.8%	84.7%	74.3%	85.5%	61.6%	58.6%	81.6%	86.2
Clc1cccc(CNc2c3ccccc3nc3ccccc23)c1	-3.9% (active)	-23.5% (active)	31.1%	32.4%	18.8%	63.9%	16.5%	57.7%	53.7%	26.3%	40.9%	59.1%	46.6%	12%	0.909% (active)	8.69% (active)	-53.6% (active)	40.8
C[C@@H]1CC2C3CCC4=CC(=O)C=C[C@]4(C)[C@@]3(Cl)[C@@H](O)C[C@]2(C)[C@@]1(OC(=O)c1ccco1)C(=O)CCl (some centres not stated)	54.6%	55.9%	53%	83.1%	67.7%	54.1%	76.3%	89.3%	67.2%	39.9%	97.1%	27.9%	73.4%	95.3%	58.9%	57.4%	75.9%	76.9
Brc1ccsc1Br	107%	103%	122%	106%	107%	94.8%	103%	122%	129%	116%	95.4%	102%	113%	111%	103%	105%	105%	111
C#CCO[C@H]1CC[C@H](OCC#C)[C@@H]2[C@H]1[C@H]1C[C@@H]3[C@@]4(C)CCC[C@@](C)(C(=O)OC)[C@@H]4CC[C@@]23C=C1C(C)C	20.5%	11.7%	82%	92.1%	99.3%	88.6%	0.137% (active)	75.4%	114%	71.4%	94.6%	106%	106%	103%	90.5%	70.4%	94.6%	78

Structure (SMILES)	growth (SR leukemia)	growth (RPMI-8226 leukemia)	growth (OVCAR-8 ovarian)	growth (OVCAR-5 ovarian)	growth (OVCAR-4 ovarian)	growth (SK-OV-3 ovarian)	growth (IGROV1 ovarian)	growth (OVCAR-3 ovarian)	growth (HS 578T breast)	growth (NCI/ADR-RES ovarian)	growth (T-47D breast)	growth (BT-549 breast)	growth (MDA-MB-435 melanoma)	growth (SW-620 colon)	growth (MCF7 breast)	growth (HCT-116 colon)	growth (HCC-2998 colon)	growth (KM12 colon) [%]
COc1cc(C2CC(c3ccc(Cl)cc3)=NN2C=O)ccc1Oc1ccnc2cc(Cl)ccc12 (configuration not stated)	63.2%	65.1%	44.6%	92.7%	28.1%	60%	97%	73.4%	35.5%	76.6%	56.4%	94.7%	73.3%	84.5%	53.4%	49.2%	72.8%	76.2
Oc1ccccc1-c1nnc(COc2ccc(Cl)cc2Cl)o1	36%	39.4%	36.8%	89.1%	49.3%	60.7%	50.7%	20.2%	78.2%	30.6%	42.6%	63.3%	63.9%	51.2%	20.6%	18.2%	76.8%	41.5
ClC1=NC(Cl)C(Cl)=N/C1=N\c1ncn[nH]1 (configuration not stated)	-60.4% (active)	-8.16% (active)	-1.21% (active)	85%	-70.3% (active)	66.3%	-50.2% (active)	-82.2% (active)	123%	91.9%	-38.3% (active)	91.4%	13.8%	-78.7% (active)	5.67% (active)	-70.2% (active)	53.6%	26.4
Oc1ccc(-c2nc3ccccc3s2)cc1CN(Cc1ccccn1)Cc1ccccn1	7.98% (active)	13.2%	9.43% (active)	40.9%	18%	7% (active)	15%	26.2%	41.6%	-37.2% (active)	12.8%	18.5%	26.6%	20.1%	14.8%	15.5%	5.52% (active)	24.8
CN1CCCN(CCNc2nccc(-c3c(-c4cccc(O)c4)nc4sccn34)n2)S1(=O)=O	13.9%	81.7%	60.1%	80.6%	51.5%	15.5%	13.7%	60.6%	54.3%	102%	60.7%	62.9%	11%	71%	74.1%	21.2%	74.8%	64.8
COc1cc(C2CC(c3ccccc3)=NN2C=O)ccc1Oc1nc2c(c(=O)n(C)c(=O)n2C)n1C (configuration not stated)	67.4%	61.1%	91.3%	97.6%	65.3%	125%	77.7%	103%	75.8%	57.9%	69.7%	95.7%	56.8%	97.9%	72.3%	79.9%	77.6%	74.7
O=C(Nc1cccc(N=Cc2c(O)ccc3ccccc23)c1)c1ccccc1	101%	94.6%	93%	108%	88.1%	90.4%	101%	103%	97.4%	103%	85.2%	85.3%	101%	98.6%	86.3%	93.9%	102%	95.6
Cc1cccc(N=NC(=S)NNc2cccc(C)c2)c1	107%	96.4%	108%	111%	101%	105%	92.4%	139%	116%	113%	97.6%	134%	112%	107%	92.8%	109%	104%	124
N/C(=N\OC(=O)c1ccccc1)C(Cc1ccccc1)C(=O)NOC(=O)c1ccccc1 (configuration not stated)	6.24% (active)	16.4%	38%	101%	66.8%	103%	-63.2% (active)	51.3%	-14.5% (active)	18.3%	76.1%	26.4%	5.12% (active)	65.3%	51.3%	2.08% (active)	96.4%	24.2
CCOC(=O)N1C2CCC(C2)N1C(=O)OCC	101%	101%	101%	100%	95.3%	104%	108%	113%	111%	108%	108%	101%	113%	105%	90.1%	103%	104%	112
COc1cc(C2CC(c3ccc(C)cc3)=NN2C=O)ccc1Oc1nc2c(c(=O)n(C)c(=O)n2C)n1C (configuration not stated)	85.7%	72.1%	92.4%	102%	77.8%	124%	82.6%	105%	80.2%	63%	80%	97.9%	62.7%	102%	77.1%	81.8%	86.6%	77.9
CCCCCN(CCCCC)C(=O)C(CCC(=O)O)NC(=O)c1ccc(Cl)c(Cl)c1 (configuration not stated)	94.4%	118%	106%	102%	115%	114%	107%	113%	102%	106%	102%	132%	112%	106%	96.7%	112%	113%	114
CS(=O)(=O)c1ccc(C(=O)N/N=C/c2ccccc2O)cc1	20.4%	48.7%	27.9%	64.7%	43.6%	39.9%	41%	22.8%	81.5%	29.9%	52.4%	53%	59.7%	43.3%	22.5%	29.1%	47.3%	34.1
CN1C(=O)N(C)C2C1NN=c1s/c(=C\c3ccsc3)c(=O)n12 (configuration not stated)	20.6%	58%	59.5%	72.6%	89.5%	59.7%	46.9%	14.9%	53.9%	39.8%	44.3%	37%	-3.38% (active)	26.6%	15.2%	18.5%	73.7%	18.9
CCOC(=O)c1ccc(NC(=O)CSC(N)=O)cc1	96.8%	87.3%	100%	99.1%	122%	128%	92%	109%	105%	99.3%	131%	93.8%	113%	103%	99.3%	87.9%	105%	111
CC(C)(C)OC[C@@H]1N=C(c2ccc(Br)cc2)Nc2nc3ccccn3c2C1=O	35.4%	67.5%	79.5%	105%	82.3%	64.3%	40.7%	34.2%	65.2%	39.7%	61.9%	72.5%	-13.8% (active)	40.3%	27.8%	43.7%	90.9%	49
CCC(=O)NC1=C(Cl)C(=O)C(NC(=O)CC)=C(Cl)C1=O	-55.1% (active)	-34.3% (active)	99.3%	107%	-98.5% (active)	99.9%	116%	-94.5% (active)	135%	101%	-54.4% (active)	119%	136%	-72.1% (active)	28.3%	-93.1% (active)	103%	109
